In PubChem BioAssay AID1159580 (chemical genetic matrix, 2015):
In all, about 5,500 compounds went through this assay and about 2,000 (36%) were called active. Inconclusive results (about 18%) are left out. Cut-off read from the data, not from the text of the source: active = normalized growth mostly below about 0.91 (no sharp cut-off); inconclusive = no clear call, values can overlap the other calls; inactive = mostly above about 0.92. The list shows a part of the results.

Test: chemical genetic growth profiling, strain panel (AID 1159580);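 note: tested at 20 µM; growth read once vehicle control cultures reached saturation at 30 °C; 1 = growth at the plate median or of vehicle wells; lower values mean less growth of the strain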
Conditions: S. cerevisiae deletion strains, growth OD

Measured: normalized growth

CC(=O)O[C@]1(C(C)=O)CCC2C3C=C(Cl)C4=CC(=O)CC[C@]4(C)C3CC[C@@]21C (some centres undefined)
inactive: locus YAL021C, strain ccr4, active compounds read low 1.02 | locus YAL026C, strain drs2, active compounds read low 1.04 | locus YAL030W, strain snc1, active compounds read low 0.978 | locus YBL061C, strain skt5, active compounds read low 0.997 | locus YBR009C, strain hhf1, active compounds read low 0.999 | locus YBR023C, strain chs3, active compounds read low 1.01 | locus YBR171W, strain sec66, active compounds read low 1.01 | locus YBR231C, strain swc5, active compounds read low 1 | locus YBR279W, strain paf1, active compounds read low 1 | locus YCL011C, strain gbp2, active compounds read low 1 | locus YCL016C, strain dcc1, active compounds read low 0.988 | locus YCL069W, strain vba3, active compounds read low 1.01 | locus YCR088W, strain abp1, active compounds read low 1.01 | locus YDL005C, strain med2, active compounds read low 0.991 | locus YDL040C, strain nat1, active compounds read low 1 | locus YDR001C, strain nth1, active compounds read low 1.01 | locus YDR069C, strain doa4, active compounds read low 0.967 | locus YDR137W, strain rgp1, active compounds read low 0.894 | locus YDR159W, strain sac3, active compounds read low 0.925 | locus YDR195W, strain ref2 1.02 | locus YDR297W, strain sur2, active compounds read low 0.957 | locus YDR334W, strain swr1, active compounds read low 1.01 | locus YDR335W, strain msn5, active compounds read low 0.974 | locus YDR392W, strain spt3, active compounds read low 0.832 | locus YEL003W, strain gim4, active compounds read low 1.01 | locus YEL037C, strain rad23, active compounds read low 1.02 | locus YEL061C, strain CIN8 (second series), active compounds read low 1.01 | locus YER015W, strain faa2, active compounds read low 1.01 | locus YER016W, strain bim1, active compounds read low 0.984 | locus YER111C, strain swi4, active compounds read low 1.01 | locus YER155C, strain BEM2 (second series), active compounds read low 0.99 | locus YFR010W, strain ubp6, active compounds read low 1.03 | locus YGL167C, strain pmr1, active compounds read low 0.993 | locus YGL173C, strain kem1, active compounds read low 1.03 | locus YGL227W, strain vid30, active compounds read low 0.998 | locus YGL240W, strain doc1, active compounds read low 0.952 | locus YGL253W, strain hxk2, active compounds read low 0.991 | locus YHR013C, strain ard1, active compounds read low 1.06 | locus YHR027C, strain rpn1, active compounds read low 0.985 | locus YHR030C, strain SLT2, active compounds read low 1.03 | locus YHR079C, strain IRE1, active compounds read low 1.04 | locus YHR142W, strain chs7, active compounds read low 1 | locus YJL092W, strain hpr5, active compounds read low 1.01 | locus YJL095W, strain BCK1 (second series), active compounds read low 0.983 | locus YJL095W, strain BCK1, active compounds read low 0.991 | locus YJL115W, strain asf1, active compounds read low 1.03 | locus YJL129C, strain trk1, active compounds read low 1.01 | locus YJL154C, strain vps35, active compounds read low 1.01 | locus YJL164C, strain tpk1, active compounds read low 1.01 | locus YJL166W, strain qcr8, active compounds read low 0.98 | locus YJL187C, strain SWE1, active compounds read low 0.952 | locus YJR066W, strain TOR1, active compounds read low 0.98 | locus YKL160W, strain elf1, active compounds read low 0.977 | locus YKR026C, strain gcn3, active compounds read low 1.01 | locus YKR091W, strain srl3, active compounds read low 1.01 | locus YLL001W, strain dnm1, active compounds read low 1.02 | locus YLL026W, active compounds read low 1 | locus YLL041C, strain sdh2, active compounds read low 0.993 | locus YLR027C, strain aat2, active compounds read low 0.97 | locus YLR113W, strain HOG1, active compounds read low 0.923 | locus YLR221C, strain rsa3, active compounds read low 0.986 | locus YLR258W, strain gsy2, active compounds read low 0.958 | locus YLR262C, strain YPT6 (second series), active compounds read low 0.947 | locus YLR320W, strain mms22, active compounds read low 0.991 | locus YLR342W, strain FKS1, active compounds read low 0.974 | locus YLR357W, strain rsc2, active compounds read low 1.04 | locus YLR370C, strain arc18, active compounds read low 0.973 | locus YLR384C, strain iki3, active compounds read low 0.981 | locus YML120C, strain ndi1, active compounds read low 0.967 | locus YMR058W, strain fet3, active compounds read low 1.02 | locus YMR125W, strain sto1, active compounds read low 1 | locus YMR129W, active compounds read low 0.967 | locus YMR205C, strain PFK2, active compounds read low 0.943 | locus YMR231W, strain pep5, active compounds read low 1.02 | locus YNL071W, strain lat1, active compounds read low 1.01 | locus YNL183C, strain NPR1, active compounds read low 0.958 | locus YNL209W, strain ssb2, active compounds read low 0.99 | locus YNL248C, strain rpa49, active compounds read low 1.03 | locus YNL322C, strain KRE1 (second series), active compounds read low 1.01 | locus YNR049C, strain mso1, active compounds read low 0.97 | locus YOR001W, strain rrp6, active compounds read low 0.99 | locus YOR070C, strain gyp1, active compounds read low 0.978 | locus YOR080W, strain dia2, active compounds read low 0.996 | locus YOR083W, strain WHI5, active compounds read low 0.997 | locus YOR106W, strain vam3, active compounds read low 1.03 | locus YOR231W, strain MKK1, active compounds read low 0.994 | locus YOR265W, strain rbl2, active compounds read low 0.979 | locus YOR270C, strain vph1, active compounds read low 1.01 | locus YOR290C, strain snf2, active compounds read low 1.01 | locus YPL051W, strain arl3, active compounds read low 1 | locus YPL078C, strain atp4, active compounds read low 0.996 | locus YPL106C, strain sse1, active compounds read low 1.01 | locus YPL240C, strain hsp82, active compounds read low 1 | locus YPL256C, strain CLN2, active compounds read low 1.04
